Results from PubChem BioAssay AID1159580 (chemical genetic matrix, 2015).
Where “and” joins values, the source holds several entries; their conditions need not be identical. Equal entries are not always repeated. Screen size: about 5,500 compounds; about 2,000 (36%) were called active. Another 18% or so got no clear call; they are omitted. Cut-off read from the data, not from the text of the source: active = normalized growth mostly below about 0.91 (no sharp cut-off); inconclusive = no clear call, values can overlap the other calls; inactive = mostly above about 0.92. The list shows a part of the results.

Assay: chemical genetic growth profiling, strain panel (AID 1159580);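 note: tested at 20 µM; growth read once vehicle control cultures reached saturation at 30 °C; 1 = growth at the plate median or of vehicle wells; lower values mean less growth of the strain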
Settings: S. cerevisiae deletion strains, growth OD

Measured: normalized growth

Oc1c(Cl)cc(Cl)c2cccnc12
active: locus YAL013W, strain DEP1, stronger effect = lower value 0.0554 | locus YAL021C, strain ccr4, stronger effect = lower value 0.0642 | locus YAL026C, strain drs2, stronger effect = lower value 0.0607 | locus YAL030W, strain snc1, stronger effect = lower value 0.0606 | locus YBL061C, strain skt5, stronger effect = lower value 0.0718 | locus YBR009C, strain hhf1, stronger effect = lower value 0.0665 | locus YBR021W, strain FUR4, stronger effect = lower value 0.0914 | locus YBR023C, strain chs3, stronger effect = lower value 0.0713 | locus YBR171W, strain sec66, stronger effect = lower value 0.083 | locus YBR229C, strain ROT2, stronger effect = lower value 0.0477 | locus YBR231C, strain swc5, stronger effect = lower value 0.0819 | locus YBR279W, strain paf1, stronger effect = lower value 0.064 | locus YCL011C, strain gbp2, stronger effect = lower value 0.0637 | locus YCL016C, strain dcc1, stronger effect = lower value 0.0656 | locus YCL029C, strain bik1, stronger effect = lower value 0.0628 | locus YCL061C, strain MRC1, stronger effect = lower value 0.0645 | locus YCL069W, strain vba3, stronger effect = lower value 0.0656 | locus YCR088W, strain abp1, stronger effect = lower value 0.0623 | locus YDL005C, strain med2, stronger effect = lower value 0.0757 | locus YDL035C, strain GPR1, stronger effect = lower value 0.0525 | locus YDL040C, strain nat1, stronger effect = lower value 0.0611 | locus YDL074C, strain BRE1, stronger effect = lower value 0.0827 | locus YDL101C, strain DUN1, stronger effect = lower value 0.0602 | locus YDL134C, strain PPH21, stronger effect = lower value 0.0491 | locus YDL185W, strain tfp1, stronger effect = lower value 0.0641 | locus YDL192W, strain arf1, stronger effect = lower value 0.0659 | locus YDR001C, strain nth1, stronger effect = lower value 0.0589 | locus YDR069C, strain doa4, stronger effect = lower value 0.0663 | locus YDR101C, strain arx1, stronger effect = lower value 0.0587 | locus YDR137W, strain rgp1, stronger effect = lower value 0.113 | locus YDR150W, strain NUM1, stronger effect = lower value 0.0572 | locus YDR159W, strain sac3, stronger effect = lower value 0.0885 | locus YDR162C, strain NBP2, stronger effect = lower value 0.0476 | locus YDR195W, strain ref2 0.117 | locus YDR297W, strain sur2, stronger effect = lower value 0.067 | locus YDR318W, strain mcm21, stronger effect = lower value 0.0673 | locus YDR334W, strain swr1, stronger effect = lower value 0.0629 | locus YDR335W, strain msn5, stronger effect = lower value 0.0654 | locus YDR388W, stronger effect = lower value 0.0609 | locus YDR392W, strain spt3, stronger effect = lower value 0.0726 | locus YDR502C, strain sam2, stronger effect = lower value 0.0656 | locus YEL003W, strain gim4, stronger effect = lower value 0.0637 | locus YEL037C, strain rad23, stronger effect = lower value 0.0639 | locus YEL061C, strain CIN8 (second series), stronger effect = lower value 0.0636 | locus YEL061C, strain CIN8, stronger effect = lower value 0.0482 | locus YER015W, strain faa2, stronger effect = lower value 0.0692 | locus YER016W, strain bim1, stronger effect = lower value 0.0695 | locus YER110C, stronger effect = lower value 0.08 | locus YER111C, strain swi4, stronger effect = lower value 0.0742 | locus YER155C, strain BEM2 (second series), stronger effect = lower value 0.0894 | locus YER155C, strain BEM2, stronger effect = lower value 0.0642 | locus YER167W, strain BCK2, stronger effect = lower value 0.0516 | locus YFR010W, strain ubp6, stronger effect = lower value 0.0659 | locus YGL078C, strain dbp3, stronger effect = lower value 0.0639 | locus YGL086W, strain mad1, stronger effect = lower value 0.0594 | locus YGL167C, strain pmr1, stronger effect = lower value 0.0827 | locus YGL173C, strain kem1, stronger effect = lower value 0.076 | locus YGL227W, strain vid30, stronger effect = lower value 0.0665 | locus YGL240W, strain doc1, stronger effect = lower value 0.0841 | locus YGL248W, strain PDE1, stronger effect = lower value 0.0454 | locus YGL253W, strain hxk2, stronger effect = lower value 0.0551 | locus YGR078C, strain PAC10, stronger effect = lower value 0.0521 | locus YGR135W, strain pre9, stronger effect = lower value 0.0748 | locus YGR229C, strain SMI1, stronger effect = lower value 0.0589 | locus YGR252W, strain gcn5, stronger effect = lower value 0.158 | locus YHR013C, strain ard1, stronger effect = lower value 0.111 | locus YHR027C, strain rpn1, stronger effect = lower value 0.0681 | locus YHR030C, strain SLT2, stronger effect = lower value 0.0506 and 0.116 | locus YHR079C, strain IRE1 (second series), stronger effect = lower value 0.0598 | locus YHR079C, strain IRE1, stronger effect = lower value 0.119 | locus YHR094C, strain hxt1, stronger effect = lower value 0.0629 | locus YHR129C, strain ARP1, stronger effect = lower value 0.0524 | locus YHR142W, strain chs7, stronger effect = lower value 0.0684 | locus YHR200W, strain rpn10, stronger effect = lower value 0.066 | locus YIL066C, strain RNR3, stronger effect = lower value 0.0479 | locus YIL073C, strain SPO22, stronger effect = lower value 0.128 | locus YIL125W, strain kgd1, stronger effect = lower value 0.0656 | locus YIR030C, strain dcg1, stronger effect = lower value 0.0607 | locus YJL092W, strain hpr5, stronger effect = lower value 0.0625 | locus YJL095W, strain BCK1 (second series), stronger effect = lower value 0.0621 | locus YJL095W, strain BCK1, stronger effect = lower value 0.0584 and 0.118 | locus YJL115W, strain asf1, stronger effect = lower value 0.0757 | locus YJL129C, strain trk1, stronger effect = lower value 0.089 | locus YJL134W, strain LCB3, stronger effect = lower value 0.0493 | locus YJL154C, strain vps35, stronger effect = lower value 0.0617 | locus YJL164C, strain tpk1, stronger effect = lower value 0.062 | locus YJL166W, strain qcr8, stronger effect = lower value 0.0623 | locus YJL168C, strain set2, stronger effect = lower value 0.0626 | locus YJL187C, strain SWE1 (second series), stronger effect = lower value 0.0481 | locus YJL187C, strain SWE1, stronger effect = lower value 0.0669 | locus YJR043C, strain POL32, stronger effect = lower value 0.0614
